Measurements from PubChem BioAssay (NCI).
This is part of a sample that, as a whole, favours compounds with a hit. Of some 79,000 tested, about 15% had one in any assay. Cut-off read from the data, not from the text of the source: active = growth inhibition above about 70%; inactive = the rest.

Legend:
[1] = NCI Yeast Anticancer Drug Screen. Data for the rad50 strain (AID 155);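 note: 0% = growth of vehicle-only cultures of the same strain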; conditions: S. cerevisiae rad50 strain growth inhibition; at 50.0 µM; active compounds read high
Method in brief: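 Vehicle-treated cultures provide the reference for the growth inhibition reported for compound-exposed, repair-deficient yeast.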

[2] = NCI Yeast Anticancer Drug Screen. Data for the mec2-1 strain (AID 157); conditions: S. cerevisiae mec2-1 strain, at 50.0 µM, active compounds read high
Method in brief: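 mec2-1 yeast strain, carrying an alteration in DNA damage repair or cell cycle control, was exposed to compounds; growth inhibition was measured relative to vehicle-treated controls.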

[3] = NCI Yeast Anticancer Drug Screen. Data for the sgs1 mgt1 strain (AID 161);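 note: 0% = growth of cultures given vehicle only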; conditions: S. cerevisiae sgs1 mgt1 strain, at 50.0 µM, active compounds read high
Method in brief: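 Yeast cells carrying a defined DNA-repair defect were exposed to test compounds. Growth inhibition was measured relative to vehicle-treated controls.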

[4] = NCI Yeast Anticancer Drug Screen. Data for the cln2 rad14 strain (AID 165);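 note: 0% = growth equal to vehicle treated cultures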; conditions: S. cerevisiae cln2 rad14 strain, at 50.0 µM, active compounds read high
Method in brief: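 Yeast carrying cln2 and rad14 alterations (cell cycle control and DNA damage repair) were exposed to compounds. Growth inhibition was measured against vehicle-treated controls.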

[5] = NCI Yeast Anticancer Drug Screen. Data for the bub3 strain (AID 167); conditions: S. cerevisiae bub3 mutant strain, at 50.0 µM, active compounds read high
Method in brief: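 Mutant yeast screening strain plus compound; vehicle-treated cultures serve as the 0% inhibition reference.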

[6] = NCI Yeast Anticancer Drug Screen. Data for the mlh1 rad18 strain (AID 175); conditions: S. cerevisiae mlh1 rad18 strain growth inhibition; at 50.0 µM; active compounds read high
Method in brief: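 Growth inhibition of the yeast strain was measured after compound exposure and expressed relative to vehicle-treated controls. The strain carries defined defects in DNA damage repair.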

Measured: growth inhibition

CCSC1OC(C(O)CO)C(O)C1NC(=O)C(F)(F)F (stereo unspecified)
inactive: [1] 5.65% | [2] 6.05% | [3] 1.5% | [4] 1.1% | [5] 32% | [6] 12.8%

COc1cc2c(cc1OC)C(c1cc(OC)c(OC)c(OC)c1)C1(O)C(=O)OCC1(O)C2 (stereo unspecified)
inactive: [1] 20.1% | [2] -8.25% | [3] 13.1% | [4] 21.8% | [5] 19.4% | [6] 20.2%

NC(=O)c1ncn(C2CCC(CP(=O)(O)O)C2)c1N (stereo unspecified)
inactive: [1] -7.45% | [2] -14.1% | [3] -9.55% | [4] -28.4% | [5] -7% | [6] 5.8%

CCCCCCCCCCCCCCCCSc1ccc(S(=O)(=O)N(C)C)cc1N
inactive: [1] -16.3% | [2] -36.8% | [3] 3.15% | [4] 10% | [5] 0.75% | [6] 11.9%

Oc1ccccc1C=Nc1ccccc1
inactive: [1] 29% | [2] 1.95% | [3] 0% | [4] 6.8% | [5] -1.25% | [6] -2.4%

CC(=O)Nc1nc(NC(C)=O)c2nc(CCN(C)c3ccc(C(=O)O)cc3)cnc2n1
inactive: [1] -9.05% | [2] -18.4% | [3] -5.6% | [4] -5.25% | [5] -40.5% | [6] 2.15%

O=C(C1CC=CCC1C(=O)N1CCCCC1)N1CCCCC1 (stereo unspecified)
inactive: [1] 11.1% | [2] -8.65% | [3] -6.2% | [4] -3.7% | [5] 9.1% | [6] -16.9%

Cc1c(CCCl)c(=O)n2c([nH]c3ccccc32)c1C#N
inactive: [1] 56.5% | [2] -56.5% | [3] 18.6% | [4] 5.2% | [5] -52.1% | [6] 62%

S=C1Cc2c([nH]c3ccccc23)-c2ccccc2N1
inactive: [1] -11.1% | [2] 26.6% | [3] -8.85% | [4] -3.9% | [5] 23.2% | [6] 2.45%

CC(=O)c1cccc(NC(=O)c2cccc(Cl)c2)c1
inactive: [1] -1.9% | [2] -4.3% | [3] 24.5% | [4] -16.1% | [5] 20.4% | [6] 20.9%

Clc1ccccc1C(Cl)c1ccccc1 (stereo unspecified)
inactive: [1] 3.3% | [2] -14.2% | [3] -5.95% | [4] -21.6% | [5] -10.7% | [6] -6.25%

O=S(=O)(SC1=NCCN1)c1ccc2ccccc2c1
inactive: [1] -2.75% | [2] -5.15% | [3] -15.1% | [4] 6.65% | [5] -3% | [6] -41.5%

O=C1C(=O)N(c2cc(Cl)ccc2Cl)C(=O)C(=O)C1c1nc2ccccc2s1
inactive: [1] -7.8% | [2] 18.6% | [3] 0.3% | [4] -18.8% | [5] 9.4% | [6] -19.4%

COC(=O)CNc1cccc([N+](=O)[O-])c1
inactive: [1] -3.45% | [2] 5.15% | [3] -3.65% | [4] -14.7% | [5] -11.3% | [6] -19.2%

Cc1nc2c(ccc3cc4ccccc4cc32)cc1N(CCO)CCO
inactive: [1] 28.1% | [2] -0.75% | [3] -0.15% | [4] 20.9% | [5] 16.6% | [6] 18.1%

N#CC(=NCCO)C1=C(O)c2ccccc2C1=O
inactive: [1] 6.1% | [2] -10.7% | [3] -16.3% | [4] -30.6% | [5] -48% | [6] -12.3%

Cc1cc(C)c(C#N)c(SC(C(=O)Nc2cc(C(F)(F)F)ccc2Cl)c2ccccc2)n1 (stereo unspecified)
inactive: [1] 2.35% | [2] -13.2% | [3] 23.6% | [4] 19.1% | [5] 2.95% | [6] 8.25%

COc1ccc(S(=O)(=O)O)cc1NC(=O)CC(=O)c1cccc([N+](=O)[O-])c1
inactive: [1] -5.5% | [2] -18% | [3] 9.2% | [4] 9.05% | [5] -12% | [6] -15.9%

O=C(Nc1ccccc1[N+](=O)[O-])OCc1ccccc1
inactive: [1] -10.7% | [2] 10.4% | [3] 13.5% | [4] 10.1% | [5] 1.6% | [6] 8.2%

Cc1ccc(NC(=S)NC(=O)c2cccc([N+](=O)[O-])c2)cc1C
inactive: [1] 1.8% | [2] 15.5% | [3] 14.5% | [4] -26.7% | [5] 0.6% | [6] 11.7%

COc1cc(O)c(OC)c(O)c1C(C)=O
inactive: [1] -3.5% | [2] -11.2% | [3] -17.4% | [4] -19.7% | [5] 2.25% | [6] -0.65%
